IL1B secr inh: inhibitors of inflammasome signaling (IL-1 beta secretion); THP-1 LPS/ATP IL-1B secretion, AlphaLISA, 16 h; hits give low values; 4.7% of 360,000 active; activity change, % at 57.5 µM; in the data active means activity change below about -50%; inconclusive means mostly about -30% to -49%
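Secreted IL-1B measured by AlphaLISA bead assay after 16 h compound exposure of THP-1 cells; compounds (final up to 57.5 uM) added 1 h before LPS (250 ng/mL) and ATP (1.25 mM) stimulation; lower signal means less secretion.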
TDP1 cell CPT: DT40-hTDP1 cell growth loss with CPT | chicken DT40 Tdp1-/-;hTDP1 cells + 20 nM CPT, ATP luminescence, 48 h | Potency, µM (highest dose often 46.2 µM), most hits filed as inhibitors | 12% of 420,000 active | AID 686979; further: nearly all actives have a fitted effect of over 55% in size
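Chicken DT40 Tdp1-/- cells stably complemented with human TDP1 were seeded at 400 cells/well in medium containing 20 nM camptothecin, exposed to pin-transferred compounds, and grown at 37 °C for at least 48 hr. Viability was read as ATP luminescence.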
DT40 TDP1 no CPT: qHTS for Inhibitors of human tyrosyl-DNA phosphodiesterase 1 (TDP1): qHTS in cells in absence of CPT; Potency, µM (top dose mostly 46.2 µM), usual class: inhibitors; DT40 Tdp1-/- hTDP1 cells, no CPT, ATP luminescence, 48 h; 15% of 420,000 active; AID 686978, 2013; further: nearly all actives have a fitted effect of over 55% in size
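Camptothecin absent (DMSO only). Human TDP1-complemented DT40 knockout cells, 400 cells/well, 37 °C for minimum 48 hr; ATP measured via CellTiter-Glo, 30 min dark incubation, luminescence.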
HT1080 IDH1KD tx: kills HT-1080 cells with IDH1 knockdown; 2% of 360,000 active; Potency, µM (series often up to 46.1 µM), actives largely listed as cytotoxic; HT-1080 IDH1 knockdown viability, ATP luminescence, 48 h
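IDH1KD HT-1080 cells, 750/well, RPMI + 5% FBS; compound pinned after 2 h settling; 48 h, 37 °C; CellTiter-Glo luminescence; % activity normalised to DMSO and no-cell wells; curves fitted, classed by r2 and efficacy.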
HT1080NT lethal: kills 2HG-producing HT-1080-NT fibrosarcoma cells; HT-1080-NT fibrosarcoma viability, CellTiter-Glo ATP luminescence, 48 h; Potency, µM (top dose mostly 46.1 µM), most hits filed as cytotoxic; 1.6% of 360,000 active; AID 686970;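 further: NT is the 2HG producing partner of a matched IDH1 knockdown line; nearly all actives have a fitted effect of over 55% in size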
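Viability by CellTiter-Glo luminescence after 48 h compound exposure at 37C of HT-1080-NT cells (750/well, RPMI, 5% FBS). % activity scaled between DMSO wells and medium-only wells, then curve-fitted and categorized by curve class.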
ELG1 repair inh: blocks ELG1-dependent DNA repair in HEK293T cells | HEK293T ELG1-luciferase reporter, luminescence, 16 h; DNA damage induced by 5-fluorouridine | Potency, µM (top dose mostly 46.1 µM), most hits filed as inhibitors | 2.3% of 330,000 active | AID 504467; further: nearly all actives have a fitted effect of over 55% in size
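Luminescence from the luciferase reporter, measured 30 min after ONE-Glo reagent at room temperature, was the read-out. Beforehand, 2,000 cells per well were exposed for 16 hr at 37 °C to 5-fluorouridine together with compound or vehicle.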
Numbers stand for hits; [ ] = remark or other dose. A selection: hits, their analogues and other compounds. The true share with any hit is near 19%. Unless noted, the call rests on the fitted dose curve; in most records, active means well fitted curve in the direction sought with a large enough effect; inconclusive means small, poorly fitted or top-dose-only effect, or another doubt; inactive means no such curve, though single readings can be large; an effect the other way counts as inactive or inconclusive.

CCOC(=O)c1cnc2ccc(C(=O)OC)cc2c1Nc1ccc2c(c1)OCCO2 was read as IL1B secr inh inactive, TDP1 cell CPT inconclusive, DT40 TDP1 no CPT inconclusive, HT1080 IDH1KD tx inactive, HT1080NT lethal inactive and ELG1 repair inh inconclusive.
For Cc1ccc(NC(=O)N2CCN3CCCCC3C2)cc1C (stereo unspecified) the results were TDP1 cell CPT inactive and DT40 TDP1 no CPT inactive.
`CCS(=O)(=O)NCc1ccc2[nH]c3c(c2c1)CCCC3` gave ELG1 repair inh inactive.
For CN(C)N1C(N)=C(C#N)C(c2cccc3ccccc23)C2=C1CC(c1ccccc1)CC2=O (stereo unspecified) the results were IL1B secr inh inactive, TDP1 cell CPT 8.2µM, DT40 TDP1 no CPT 7.31µM, HT1080 IDH1KD tx inconclusive, HT1080NT lethal inconclusive and ELG1 repair inh 16.4µM.
CCOc1cccc2sc(=NC(=O)c3ccco3)n(CC(=O)OC)c12 was read as IL1B secr inh inactive, TDP1 cell CPT inconclusive, DT40 TDP1 no CPT 15µM, HT1080 IDH1KD tx inactive, HT1080NT lethal inactive and ELG1 repair inh inconclusive.
O=C1CCCN2N=C(SCC(=O)Nc3ccc(F)cc3F)SC2=N1 was read as IL1B secr inh inactive, TDP1 cell CPT inconclusive, DT40 TDP1 no CPT inconclusive, HT1080 IDH1KD tx inactive, HT1080NT lethal inactive and ELG1 repair inh inactive.
For CCCCC(=NCCc1c(C)[nH]c2ccc(OC)cc12)C1=C(O)CC(c2ccccc2)CC1=O (stereo unspecified) the results were IL1B secr inh inactive, TDP1 cell CPT 4.11µM, DT40 TDP1 no CPT 4.11µM, HT1080 IDH1KD tx 2.31µM, HT1080NT lethal inconclusive and ELG1 repair inh 10.3µM.
Screening O=C1C=C(c2ccc(C(=O)O)cc2)C[C@@H](c2ccc(F)cc2)C1 returned IL1B secr inh inactive, TDP1 cell CPT inactive, DT40 TDP1 no CPT inactive, HT1080 IDH1KD tx inactive, HT1080NT lethal inactive and ELG1 repair inh inconclusive.
Screening Cn1c(NCc2ccc3occc3c2)nc2cc(-c3cccc(C(F)(F)F)c3)sc2c1=O returned IL1B secr inh inactive, TDP1 cell CPT inactive, DT40 TDP1 no CPT inactive, HT1080 IDH1KD tx inactive and HT1080NT lethal inactive.
Screening O=c1oc(-c2ccccc2)cc(Cl)c1Cl returned IL1B secr inh -99.5, TDP1 cell CPT 1.64µM, DT40 TDP1 no CPT 1.84µM, HT1080 IDH1KD tx 9.2µM, HT1080NT lethal 16.4µM and ELG1 repair inh inconclusive.
For Cc1cccc(N2CCN(C(=O)c3cccc(S(=O)(=O)N4CCOCC4)c3)CC2)c1C the results were IL1B secr inh inactive, TDP1 cell CPT inconclusive, DT40 TDP1 no CPT inconclusive, HT1080 IDH1KD tx inactive, HT1080NT lethal inactive and ELG1 repair inh inactive.
`C=C(C)Cc1c(C)c(C#N)c2[nH]c3ccccc3n2c1=O` gave IL1B secr inh inactive, TDP1 cell CPT inactive, DT40 TDP1 no CPT inconclusive, HT1080 IDH1KD tx 16µM, HT1080NT lethal inactive and ELG1 repair inh 21µM.
CCCCNC(=O)C1(C)CCCCCN1Cc1cccc2c(OC)cc(C(=O)OCC)cc12 (stereo unspecified) was read as IL1B secr inh inactive, TDP1 cell CPT inconclusive, DT40 TDP1 no CPT 13µM, HT1080 IDH1KD tx inconclusive and HT1080NT lethal inconclusive.
`O=c1c2c([nH]c3ccccc13)C(=C1CCCC1)CC2` gave IL1B secr inh inactive, TDP1 cell CPT 23µM, DT40 TDP1 no CPT 21µM, HT1080 IDH1KD tx inactive, HT1080NT lethal inactive and ELG1 repair inh inconclusive.
`Cc1ccccc1NCCC(=O)Nc1ccc(Cl)cc1` gave IL1B secr inh inactive, TDP1 cell CPT inconclusive, DT40 TDP1 no CPT inconclusive, HT1080 IDH1KD tx inactive, HT1080NT lethal inactive and ELG1 repair inh inconclusive.
For CCC1C(=O)NCCN1Cc1ccc2c(c1)CN(Cc1cccn1-c1ccc(Cl)cn1)CCO2 (stereo unspecified) the results were TDP1 cell CPT inactive[9.04 µM] and DT40 TDP1 no CPT inconclusive.
`Fc1ccc(Nc2ncnc3sc4c(c23)CCC4)cc1` gave IL1B secr inh inactive, TDP1 cell CPT inconclusive, DT40 TDP1 no CPT inconclusive, HT1080 IDH1KD tx inactive, HT1080NT lethal inactive and ELG1 repair inh inactive.
Screening CC1SC(C)C(=O)N(CC(=O)Nc2ccc([N+](=O)[O-])cc2)C1=O (stereo unspecified) returned IL1B secr inh inactive, TDP1 cell CPT inactive, DT40 TDP1 no CPT inactive, HT1080 IDH1KD tx inactive, HT1080NT lethal inactive and ELG1 repair inh inactive.
For COC(=O)c1ccc(OCCOc2ccccc2C)cc1 the results were IL1B secr inh inactive, TDP1 cell CPT inactive, DT40 TDP1 no CPT inactive, HT1080 IDH1KD tx inactive, HT1080NT lethal inactive and ELG1 repair inh inactive.
O=S(=O)(c1cccc2ccccc12)N1CCC2CC1c1cc(Cl)ccc12 (stereo unspecified) was read as IL1B secr inh inactive, TDP1 cell CPT inconclusive, DT40 TDP1 no CPT inconclusive, HT1080 IDH1KD tx inactive and HT1080NT lethal inactive.
For Cc1ccc(CNC(=O)C(C)n2ccc3cc(S(=O)(=O)N4CCCC4)ccc32)cc1 (stereo unspecified) the results were TDP1 cell CPT inconclusive and DT40 TDP1 no CPT 0.46µM.
Screening COc1cccc(NC(=O)CN2CCN(S(=O)(=O)c3ccc(F)cc3)CC2)c1 returned IL1B secr inh inactive, TDP1 cell CPT inactive, DT40 TDP1 no CPT inactive, HT1080 IDH1KD tx inactive, HT1080NT lethal inactive and ELG1 repair inh inactive.
For COCCNc1ncnc2c1[nH]c1ccccc12 the results were IL1B secr inh inactive, TDP1 cell CPT inconclusive, DT40 TDP1 no CPT 12µM, HT1080 IDH1KD tx inactive, HT1080NT lethal inactive and ELG1 repair inh 15µM.
`Cc1cc2cc(CCNC(=O)c3c(-c4ccccc4Cl)noc3C)c(=O)[nH]c2cc1C` gave ELG1 repair inh 13µM.
`CN1CCN(S(=O)(=O)c2ccc(Sc3nnnn3-c3ccccc3)c([N+](=O)[O-])c2)CC1` gave IL1B secr inh -74, TDP1 cell CPT 2.9µM, DT40 TDP1 no CPT 3.3µM, HT1080 IDH1KD tx inactive, HT1080NT lethal inactive and ELG1 repair inh inactive.
Cc1ccn2cc(C(=O)Nc3cccc(C(=O)NC4CC4)c3)nc2c1 was read as IL1B secr inh inactive, TDP1 cell CPT inconclusive, DT40 TDP1 no CPT 16.4µM, HT1080 IDH1KD tx inactive, HT1080NT lethal inactive and ELG1 repair inh inconclusive.
